In PubChem BioAssay (NCATS) one finds Potency data, which are given here for 39 molecules.

Unmarked numbers belong to inactive results. The source made the active and inactive calls. The rule behind the calls is not given here. Some results are limits rather than exact numbers.
Potency is the fitted concentration of half-maximal effect.

The assay concerns HIV-1 nucleocapsid protein NCp7 (binding to TG oligonucleotide). As to the kind of experiment: HIV Nucleocapsid (AID 346).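 Note: potency is for inhibitors that block NC binding and lower polarization.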 As to conditions: HIV-1 NC / fluorescein-TGTGTGTG probe, fluorescence polarization. A digest of the protocol:
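NCp7 100 nM + fluorescein TG4xF 10 nM; Hepes pH 7.5/250mM NaCl/1uM ZnCl2/0.004% PEG 20000; 1 hr RT; FP, 45 s exposure; oligo-only wells as negative control.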
As for `COc1ccccc1-c1nc(N2CCN(C)CC2)c2ccccc2n1`, the Potency was over 20 µM. For `CCNc1ncc2ncc(=O)n(Cc3ccc(F)cc3)c2n1`, the Potency is over 20 µM. In the case of `COc1ccc(-c2nc3cnc(N4CCNCC4)nc3n(CCc3ccccc3)c2=O)cc1`, the Potency was over 20 µM. Next, `Fc1ccc(Nc2ncncc2-c2ccccc2C(F)(F)F)cc1`: over 20 µM; `O=c1c(-c2cccs2)nc2cnc(Oc3ccccc3)nc2n1-c1ccccc1`: over 4 µM. Next, `Cc1ccccc1-c1cc(NCc2cccnc2)ncn1`: over 20 µM; `COc1ccc(-n2c(=O)c(C)nc3cnc(Nc4cccc(OC)c4)nc32)cc1`: over 20 µM.

As to `FC(F)(F)c1ccccc1-c1cncnc1NCc1cccnc1`, the Potency was over 20 µM. Next, `COCCn1c(=O)c(-c2cc(F)cc(F)c2)nc2cncnc21`: over 20 µM. On to `O=C(c1cccc(F)c1)N1CCC2(CC1)CCN(c1ccccc1)CC2`, for which the Potency is over 20 µM. Regarding `CN1CCN(c2cc(-c3ccoc3)ncn2)CC1`, the Potency is over 20 µM.

With `CN(C)Cc1ccccc1-c1nccc(NC2CC2)n1`, the Potency is over 20 µM.

For `N#Cc1cccc(-c2ccc3ncnc(NCc4ccccc4)c3c2)c1`, the Potency is over 20 µM. Consider `O=c1c(-c2cc(F)cc(F)c2)nc2cnc(N3CCOCC3)nc2n1CCc1ccccc1`, for which the Potency was over 20 µM. Consider `COc1cccc(Nc2ncc3ncc(=O)n(C4CC4)c3n2)c1`, for which the Potency was over 4 µM. Consider `COCCNc1ncnc2ccc(-c3ccc(C(=O)N(C)C)cc3)cc12`, for which the Potency was over 20 µM. Take `Cc1nc2cnc(N(C)C)nc2n(Cc2ccc(F)cc2)c1=O`: the Potency was over 20 µM. Next, `COc1ccc(C(=O)N2CCC3(CC2)CN(c2ccccc2)C3)cc1`: over 20 µM; `COCCn1c(=O)c(C)nc2cncnc21`: over 20 µM. On to `COc1ncc2nc(-c3cccs3)c(=O)n(C)c2n1`, for which the Potency was over 20 µM. With `COc1ccc(-c2nc3cnc(Oc4cccc(Cl)c4)nc3n(C[C@H]3CCCO3)c2=O)cc1`, the Potency was over 20 µM. For `COc1ccc(CNc2ccnc(-c3c(C)noc3C)n2)c(OC)c1`, the Potency is over 20 µM. With `O=S(=O)(c1ccccc1)N1CCC[C@@]2(CCN(c3ccncc3)C2)C1`, the Potency is over 20 µM.

For `COc1ccc(NC(=O)N2CCCC3(CCN(C(=O)c4ccc(OC)cc4)CC3)C2)cc1`, the Potency is over 20 µM.

On to `COc1ccc2[nH]cc(CCNc3cc(-c4ccc(C(=O)N(C)C)cc4)ncn3)c2c1`, for which the Potency is over 20 µM.

`Cc1noc(C)c1-c1nc(Nc2ccccc2)c2ccccc2n1`: the Potency was over 20 µM. Next, `Cc1cccc(CNc2nc(-c3ccoc3)nc3ccccc23)c1`: over 20 µM. For `c1csc(CNc2ncnc3ccc(-c4ccc5c(c4)OCO5)cc23)c1`, the Potency was over 20 µM. Next, `CN1CCN(c2ncc3nc(-c4ccc(F)cc4)c(=O)n(Cc4cccs4)c3n2)CC1`: over 20 µM.

On to `CCNc1ncc2nc(-c3cccs3)c(=O)n(CCC#N)c2n1`, for which the Potency is 6.37 µM (active). In the case of `COc1ccccc1-c1nc(N(C)C)c2ccccc2n1`, the Potency is over 20 µM. `CCNc1ncc2nc(-c3ccc(OC)cc3)c(=O)n(CCC#N)c2n1`: the Potency is over 20 µM. Take `Cc1noc(C)c1C(=O)N1CCC[C@@]2(CCN(Cc3cc(C(F)(F)F)cc(C(F)(F)F)c3)C2)C1`: the Potency was over 20 µM. For `COCCNc1nc(-c2ccc(N(C)C)cc2)nc2ccccc12`, the Potency is over 20 µM. Next, `CC(=O)N1CCC2(CCCN(c3ccccc3)C2)CC1`: over 20 µM; `FC(F)(F)c1ccccc1-c1nccc(NCc2cccs2)n1`: over 20 µM; `COc1ccc(CNc2ncncc2-c2ccccc2Cl)c(OC)c1`: over 20 µM. For the molecule `COc1cccc(Cn2c(=O)c(-c3ccccc3)nc3cncnc32)c1`, the Potency is over 20 µM.

In the case of `COC(=O)N1CCC2(CC1)CN(C(=O)Nc1cccc(F)c1)C2`, the Potency is over 20 µM.
